SMN2 splice enh – qHTS Assay for Enhancers of SMN2 Splice Variant Expression. HEK293 SMN2-luciferase splicing reporter, luminescence, 30-36 h. Potency, µM (highest dose often 46.1 µM), for the others: top-dose activity change, positive = activation, actives largely listed as activators. 2.8% of 210,000 active. AID 1458, 2008; also: % of control where 0% means no effect; nearly all actives have a fitted effect of over 55% in size
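HEK293 cells carry an SMN2 […]–luciferase reporter in which exon 7 inclusion puts luciferase in frame. Cells were plated 10-12 h before compound addition, then incubated 30-36 h at 37C. ONE-Glo luminescence was read; sodium butyrate at 4.5 mM final served as control.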
FLuc modulator – qHTS profiling assay for firefly luciferase inhibitor/activator using purifed enzyme and Km concentrations of substrates (counterscreen for miR-21 project); purified FLuc, Km substrates, luminescence inhibition; AID 588342, 2011; 6.9% of 360,000 active; Luciferin 4-monooxygenase (Photinus pyralis), P08659; Potency, µM (top dose mostly 57.5 µM), for the others: at the highest dose activity change, negative = inhibition, hits mostly inhibitors;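 also: plate controls were vehicle for no effect and reference inhibitor for full effect; nearly all actives have a fitted effect of over 55% in size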
Target sequence (P08659 whole entry, looked up): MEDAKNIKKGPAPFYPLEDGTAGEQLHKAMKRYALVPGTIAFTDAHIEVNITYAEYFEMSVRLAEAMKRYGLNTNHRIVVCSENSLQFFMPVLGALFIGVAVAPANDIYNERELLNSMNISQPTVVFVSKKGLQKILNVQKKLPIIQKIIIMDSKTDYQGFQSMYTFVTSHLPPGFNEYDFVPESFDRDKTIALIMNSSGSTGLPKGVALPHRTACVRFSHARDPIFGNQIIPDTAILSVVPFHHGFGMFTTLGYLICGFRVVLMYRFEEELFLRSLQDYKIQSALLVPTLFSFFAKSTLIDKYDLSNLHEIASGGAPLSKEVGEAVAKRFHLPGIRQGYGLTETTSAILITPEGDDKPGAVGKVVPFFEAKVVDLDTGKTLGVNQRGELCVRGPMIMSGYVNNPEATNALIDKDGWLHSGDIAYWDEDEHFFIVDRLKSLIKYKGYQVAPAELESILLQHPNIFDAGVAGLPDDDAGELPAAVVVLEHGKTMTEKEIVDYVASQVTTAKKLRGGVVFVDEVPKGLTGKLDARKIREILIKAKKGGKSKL
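Purified P. pyralis luciferase, 10 nM final, with Km-level 10 uM D-luciferin and 10 uM ATP in 50 mM Tris acetate pH 7.5, 10 mM Mg acetate, 0.01% Tween-20, 0.05% BSA; 6-point qHTS titration about 60 µM downward; luminescence read.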
Rab9 promoter act – qHTS Assay for Rab9 Promoter Activators; Potency, µM (series often up to 9.22 µM), for inactives: at the highest dose activation, negative = inhibition, actives largely listed as activators; 2.8% of 320,000 active; Huh7 Rab9 promoter-luciferase reporter, luminescence, 24 h; also: % of control where 0% means no effect; nearly all actives have a fitted effect of over 60% in size
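Cell-based reporter: Huh7 stable for Rab9 promoter-driven luciferase, plated in reduced-serum medium with 10% FBS at 1500 cells/well, compound-treated 24 h at 37 °C, luminescence read after 10 min reagent.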
ELG1 genotoxic – qHTS screen for small molecules that induce genotoxicity in human embryonic kidney (HEK293T) cells expressing luciferase-tagged ELG1 | HEK293T ELG1-luciferase reporter, luminescence, 16 h | Potency, µM (doses to about 46 µM), inactives show at the top dose activity change, positive = activation, hits mostly activators | 1.3% of 330,000 active | AID 504466, 2011; also: % of control where 0% means no effect; nearly all actives have a fitted effect of over 60% in size
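ELG1-luciferase HEK293T cells, 2,000/well; compound pinned in; 16 hr, 37 °C, 5% CO2; ONE-Glo, 30 min RT; luminescence on CCD imager.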
NPC1 promoter act – qHTS Assay for NPC1 Promoter Activators; Potency, µM (highest dose often 9.22 µM), inactives show at the top dose activation, actives largely listed as activators; AID 485313, 2010; 2.4% of 320,000 active; Huh7 NPC1 promoter luciferase reporter, 24 h; also: % of control where 0% means no effect; nearly all actives have a fitted effect of over 60% in size
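Luminescence read-out of NPC1 promoter-driven luciferase in stably transfected Huh7 cells; compounds delivered in DMSO and left 24 h at 37C, 5% CO2, qHTS titration format.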
ELG1 repair inh – qHTS screen for small molecules that inhibit ELG1-dependent DNA repair in human embryonic kidney (HEK293T) cells expressing luciferase-tagged ELG1; HEK293T ELG1-luciferase reporter, luminescence, 16 h; DNA damage induced by 5-fluorouridine; Potency, µM (doses to about 46.1 µM), without a hit: at the highest dose activity change, negative = inhibition, most hits filed as inhibitors; 2.3% of 330,000 active; AID 504467, 2011; also: % is scaled to controls: 0 for no effect and ±100 for the full control effect; nearly all actives have a fitted effect of over 55% in size
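In this reporter screen, reduction of luminescence relative to DMSO vehicle indicated activity. Compounds and 5-fluorouridine were added together to 2,000 cells per well, incubated for 16 hr at 37 °C, then developed with ONE-Glo.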
* marks the source's active call; other numbers are inactive results; ? = inconclusive; . = no result shown; ! = not active in a repeat; [ ] = remark or other dose. Shown are actives, neighbours in structure and some others; about 9.4% of the full set was active somewhere. Calls follow the shape of the dose curve; as a rule, active = well fitted curve in the direction sought with a large enough effect; inconclusive = small, poorly fitted or top-dose-only effect, or another doubt; inactive = no such curve, though single readings can be large; an effect the other way counts as inactive or inconclusive. Potency is read from the fitted curve at half-maximal effect.

SMILES	SMN2 splice enh	FLuc modulator	Rab9 promoter act	ELG1 genotoxic	NPC1 promoter act	ELG1 repair inh
COc1cc(NC(=O)c2cc3nc(-c4ccccc4)cc(-c4ccccc4)n3n2)c(OC)cc1Cl	7.1%	-0.6%	.	.	.	.
CCC1CN(C(=O)N2CCC(C(=O)Nc3ccccc3F)CC2)c2ccccc2O1 (centres undefined)	.	10.7µM*!	3.5%	-3.4%	-0.9%	0.1%
Cc1cccc(N2CCN(S(=O)(=O)c3cc(-c4cc(C)no4)ccc3C)CC2C)c1 (centres undefined)	.	0.9%	-38.1%	-9.5%[9.26 µM]	-40.0%	?
Cc1ccc(-c2csc(N3C(=N)SCC3=O)n2)cc1	.	2.39µM*	2.82µM*	10.3µM*	?	?
CCOc1ccc(C(=O)O/N=C(\N)c2ccccn2)cc1	.	0.0849µM*	0.501µM*	?	0.1µM*	?
N/C(=N\OC(=O)c1ccccc1)c1ccncc1	25.2%	19µM*	2.82µM*	?	?	?
Cc1ccc(OCC(=O)N2N=C(c3ccc(Cl)cc3)CC2c2ccco2)c([N+](=O)[O-])n1 (centres undefined)	-15.2%	-0.9%	-8.3%	-5.9%	-3.0%	20.6µM*
O=C(NC(=S)Nc1cccc([N+](=O)[O-])c1)c1ccccc1	.	?	3.98µM*	13.5%	?	?
Cc1ccc2nc(-c3ccccc3)cc(C(=O)Nc3cccnc3)c2c1	.	.	-1.6%	-2.8%	0.0%	-13.8%
COC(=O)c1ccc(NC(=O)c2ccc3c(c2)OCO3)cc1	?	?	?	6.51µM*	2.82µM*	?
COc1cccc(OC)c1C(=O)Nc1ccc(Br)c(C(=O)c2ccccc2)c1	.	-1.6%	0.2%	-17.4%	-0.4%	-23.9%
COC(OC)c1ccnc(-c2ccc(OC(C)=O)cc2)n1	?	?	5.0%	12.7%	0.4%	?
Cc1csc2nc(CSc3nc4ccccc4o3)c(Br)n12	?	8.49µM*	2.51µM*	2.91µM*	3.55µM*	?
CCN(CC)C(=O)[C@H]1C[C@H](CC(=O)NCCN2CCOCC2)C(=O)N2CCc3c([nH]c4cc(-c5ccco5)ccc34)[C@]12C	.	.	.	6.3%	.	4.1%
COc1ccc(-c2cc(C(=O)N3CCN(C(c4ccccc4)c4ccccc4)CC3)no2)cc1OC	-4.3%	7.2%	2.9%	-5.8%	-8.3%	-17.2%
CCC1CN(C(=O)N2CCC(C(=O)N3CCN(c4cc(C)ccc4C)CC3)CC2)c2ccccc2O1 (centres undefined)	.	1.9µM*	.	.	.	.
CN1c2ccsc2/C(=N/Nc2ccc(F)cc2)CS1(=O)=O	?	19µM*	?	?	?	?
Cc1ccc(C(=O)NC(=S)Nc2ccccc2C(F)(F)F)cc1C	-16.9%	23.9µM*	-2.4%	1.2%	2.6%	11.9%
C[N+](C)(CCCOc1ccccc1)c1ccccc1	-15.1%[20.6 µM]	.	.	.	.	.
CCN(CC)c1ccc(-n2nc3cc(C)c(NC(=O)c4ccccc4C)cc3n2)c(C)c1	6.31µM*	7.1%	.	.	.	.
COc1cc(Cl)ccc1OCc1cc(C(=O)N2CCCCCC2)no1	.	?	0.1%	13.6%	11.3%	19.5%
O=c1[nH]c2cc3c(cc2cc1CN(Cc1cccnc1)Cc1nnnn1Cc1ccco1)OCCO3	-0.3%	-9.0%	-3.9%	-1.5%	-2.5%	23.1µM*
O=C(CN1CCN(Cc2ccccc2)CC1)N/N=C/c1ccc(Br)s1	.	0.7%	-8.9%	-11.1%	0.5%	9.2µM*
Cc1ccc(Cl)cc1N1CCN(C(=O)c2cc(S(=O)(=O)N3CCCC3)c[nH]2)CC1	.	1.3%	.	.	.	.
Cc1nc(SCc2nc3ccc(F)cc3[nH]2)c2oc3ccccc3c2n1	.	.	.	-0.6%	.	?
SMILES	SMN2 splice enh	FLuc modulator	Rab9 promoter act	ELG1 genotoxic	NPC1 promoter act	ELG1 repair inh
COc1ccc(CNC(=O)CCCc2nnc3n(C(C)C)c(=O)c4sccc4n23)cc1	.	-4.3%	.	.	.	.
COc1ccc(C(=O)OCCc2ccc(O)cc2)cc1	?	6.75µM*	?	13µM*	?	?
CC1(C)CC(=O)C/C(=N/Nc2nc3ccccc3s2)C1	-3.5%	?	-1.2%	17.4%	-1.4%	?
CCCC(=O)OCc1cnc(C)c2oc(=O)c(C(=O)Nc3ccccc3)cc12	.	-3.1%	.	.	.	.
O=C(NCCOCCn1c(=O)oc2ccccc21)Nc1cccc(Cl)c1	-12.4%	-0.5%	.	.	.	.
COC(=O)c1cc(NC(=O)Nc2cccc(Cl)c2)ccc1Cl	-6.8%	30.1µM*	8.6%	-10.3%	11.6%	-0.9%
Cc1ccc(C(=O)O/N=C(\N)c2ccccn2)cc1C	.	0.0953µM*	0.501µM*	0.326µM*	0.316µM*	?
COCC(C)NC(=O)c1ccc2nc(-c3ccccc3)c(-c3ccccc3)nc2c1 (centres undefined)	.	-2.9%	7.1%	-4.9%	-3.4%	?
Cc1cccc(NC(=O)C(=O)NCC2CCCO2)c1 (centres undefined)	.	21.3µM*	0.708µM*	?	2.51µM*	?
O=C(Cn1nnc(-c2cccc(C(F)(F)F)c2)n1)NCc1ccc(F)cc1	-6.9%	-1.5%	.	.	.	.
Oc1ccc(COCc2ccccc2)c2cccnc12	-66.4%	19µM*	-3.5%	8.2µM*	3.7%	?
CCCc1cc2c(n1Cc1ccc(OC)cc1)C(C)C1CN(C(=O)c3ccccc3)C(C)(C(=O)OC)C21 (centres undefined)	-3.3%	.	.	.	.	.
Cc1ccc(SCC(=O)Nc2ccc3oc(-c4cccc(Cl)c4)nc3c2)cc1	.	-6.5%	.	.	.	.
CCOc1ccccc1NC(=O)NCCn1c(=O)oc2ccc(C)cc21	-5.5%	-6.7%	.	.	.	.
CC(NC(=O)c1ccc(C23CC4CC(CC(C4)C2)C3)cc1)C(=O)O (centres undefined)	10.3%	19µM*	0.8%	-1.9%	-0.5%	?
CN1CCN(C(=O)CCCN2C(=O)/C(=C/c3ccccc3)SC2=S)CC1	.	-18.0%	-12.5%	-4.5%	-4.6%	-28.0%
Cc1ccc2c(nc3s/c(=C/c4cccs4)c(=O)n32)c1C	?	1.9µM*	3.55µM*	16.4µM*	28.7%	?
CCOc1c(Cl)cc(C(=O)Nc2cccc(C(=O)O)c2)cc1Cl	.	3.01µM*	0.708µM*	?	0.562µM*	?
CCOCCc1nnc(NC(=O)C(=O)c2cc(C)n(-c3ccc(C)c(C)c3)c2C)s1	.	1.8%	.	.	.	.
N#C/C(=C/c1ccc(N2CCOCC2)o1)c1ccc(Cl)cc1	?	8.49µM*	2.82µM*	?	3.55µM*	?
O=C(N[C@@H](Cc1c[nH]c2ccccc12)C(=O)O)c1ccccc1Cl	.	-18.4%	-7.1%	0.9%	-1.3%	-1.5%
